Where “and” joins values, the source holds several entries; their conditions need not be identical. Identical values can stand only once. Records with an inconclusive call do not appear. Calls of active or inactive are those of the source. Calls follow the shape of the dose curve; as a rule, active = well fitted curve in the direction sought with a large enough effect; inconclusive = small, poorly fitted or top-dose-only effect, or another doubt; inactive = no such curve, though single readings can be large; an effect the other way counts as inactive or inconclusive.
Assays:
[1] = tested on: Zika virus NS2B-NS3 protease; test: Primary screen GU AMC qHTS for Zika virus inhibitors (AID 1347154); also: nearly all actives have a fitted effect of over 70% in size; also: potency is read from the fitted curve at half-maximal effect;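 as to activity change, negative = inhibition: 0% = no-inhibitor control and -100% = no-enzyme control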
Outline: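 Unlinked Zika NS2B hydrophilic domain/NS3 protease domain noncovalent complex (25 nM final) in 10 mM Tris-HCl pH 8.0, 0.01% Tween 20, with AMC peptide substrate. Fluorescence (ex 340, em 450 nm) change over 15 min, room temperature; percent inhibition fitted to 4-parameter Hill equation.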

[2] = Confirmatory screen GU Rhodamine qHTS for Zika virus inhibitors qHTS (AID 1347157);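 also: plate controls were no-inhibitor wells for no effect and no-enzyme wells for full effect; nearly all actives have a fitted effect of over 70% in size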
Outline: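 Unlinked NS2B/NS3, 25 nM; Rhod110 peptide, 1.5 microM; compounds, up to 114 microM. Reaction run 15 min at RT in 10 mM Tris-HCl pH 8.0, 0.01% Tween 20; kinetic fluorescence change fitted with a 4-parameter Hill model.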

[3] = Confirmatory screen NINDS Rhodamine qHTS for Zika virus inhibitors (AID 1347161); also: nearly all actives have a fitted effect of over 60% in size; also: potency is read from the fitted curve at half-maximal effect;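 as to activity change, negative = inhibition: purified Zika NS2B-NS3 protease with linked NS2B cofactor domain and Rhodamine110 peptide substrate; plate controls were no-inhibitor control for no effect and no-enzyme control for full effect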
Outline: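 Kinetic fluorescence (Ex 480 nm, Em 540 nm) over 15 min with 1.5 microM Rhodamine110 peptide and 25 nM linked protease.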

[4] = Tertiary RLuc qRT-PCR qHTS assay for Zika virus inhibitors (AID 1347169); also: nearly all actives have a fitted effect of over 55% in size; also: potency is read from the fitted curve at half-maximal effect; as to activity change, negative = inhibition: top concentration of the series differs between compounds; % is scaled to controls: 0 for no effect and ±100 for the full control effect
Outline: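 Orthogonal cell-based infection assay using recombinant ZIKV-RLuc (Cambodian) in Vero cells; compound added prior to virus at MOI 1-2. Incubation lasts 48-72 hrs at 37 degrees C before live-cell Renilla substrate is added and luminescence measured.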

[5] = qHTS to identify inhibitors of the type 1 interferon - major histocompatibility complex class I in skeletal muscle: primary screen against the NCATS Pharmaceutical Collection (AID 1347407);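 also: luminescence of HiBiT knocked into endogenous HLA-B as interferon-induced MHC class I level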; also: potency is read from the fitted curve at half-maximal effect; as to activity change, negative = inhibition: % is scaled to controls: 0 for no effect and ±100 for the full control effect
Outline: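 Cells were seeded with 4 ng/ml IFN-beta, incubated 1 h, then dosed with compounds over eight 1:5 steps up to 46 uM final. After 24 h at 37 C, HiBiT lytic reagent was added and luminescence read after 10 min lysis in the dark.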

[6] = qHTS to identify inhibitors of the type 1 interferon - major histocompatibility complex class I in skeletal muscle: primary screen against the NCATS Mechanism Interrogation Plate v5.0 (MIPE) Libary (AID 1347411); also: nearly all actives have a fitted effect of over 65% in size; also: potency is read from the fitted curve at half-maximal effect;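 as to activity change, negative = inhibition: plate controls were vehicle for no effect and reference inhibitor for full effect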
Outline: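 Immortalized human C25cl48 myoblasts with HiBit knocked into endogenous HLA-B*08:01 were stimulated with 4.0 ng/ml IFN-beta and exposed to compounds (11-point 1:3 titration, top 46 uM final) for 24 hrs at 37 C; HiBiT lytic luminescence measured.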

[7] = tested on: Zika virus NS2B-NS3 protease (unlinked); test: Optimization of GU AMC qHTS for Zika virus inhibitors: Unlinked NS2B-NS3 protease assay (AID 1347151); also: nearly all actives have a fitted effect of over 80% in size; also: potency is read from the fitted curve at half-maximal effect;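 as to activity change, negative = inhibition: 0% = no-inhibitor control and -100% = no-enzyme control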
Outline: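 Percent inhibition is derived from the 15-min change in AMC fluorescence, normalized against no-inhibitor and no-enzyme controls, then fitted to a 4-parameter Hill curve. Aprotinin was the intraplate control.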

[8] = biological target: Lysine-specific demethylase 5B (Homo sapiens) (UniProt Q9UGL1); test: Optimization screen for KDM5B Histone Demethylases FDH coupled qHTS against the LOPAC library (AID 1347166); details: KDM5B demethylation, FDH-coupled NADH fluorescence (FDH is formaldehyde dehydrogenase); at 57.5 µM (top of the series); also: 0% is about no effect
Outline: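 KDM5BDeltaAP (200nM final) preincubated 10 min with compound, then 12.5uM H3K4Me3, 25uM a-ketoglutarate, ascorbate, Fe(II), NAD+ and FDH added; 50mM HEPES pH 7.5, 0.01% Tween-20. NADH fluorescence (340/450 nm) change over 30 min, room temperature.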

[9] = qHTS to identify inhibitors of the type 1 interferon - major histocompatibility complex class I in skeletal muscle: primary screen against the NCATS LOPAC collection (AID 1347405);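 also: lytic HiBiT luminescence reporting HLA-B protein level; % is scaled to controls: 0 for no effect and ±100 for the full control effect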
Outline: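 Immortalized human C25cl48 myoblasts with HiBiT knocked into endogenous HLA-B*08:01 were stimulated with 4.0 ng/ml IFN-beta and given compounds in a 7-point, 1:4.3 titration from 46 uM final; after 24 hrs, lytic HiBiT luminescence was read.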

[10] = qHTS for inhibitors of adenylyl cyclases using a fission yeast platform: a pilot screen against the NCATS LOPAC library (AID 1347410);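 also: plate controls were DMSO vehicle for no effect and DPI positive control for full effect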
Outline: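 Growth medium went into the plates first, then compounds were pinned (final up to 57 µM), then CHP2027 yeast were added. Plates were incubated overnight (18 h) at 30C in the dark, and GFP was measured by laser scanning cytometry.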

[11] = tested on: Zika virus NS2B-NS3 protease (unlinked complex); test: Primary screen GU Rhodamine qHTS for Zika virus inhibitors: Unlinked NS2B-NS3 protease assay (AID 1347159); also: nearly all actives have a fitted effect of over 60% in size; also: potency is read from the fitted curve at half-maximal effect; as to activity change, negative = inhibition: % is scaled to controls: 0 for no effect and ±100 for the full control effect
Outline: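 Compounds, tested up to 114 microM, were incubated for 15 minutes with 25 nM unlinked NS2B-NS3 protease at pH 8.0. Cleavage of 1.5 microM Rhodamine110 substrate was then followed by fluorescence for 15 minutes.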

[12] = Vero cells viability qHTS for Zika virus inhibitors (AID 1347167); also: potency is read from the fitted curve at half-maximal effect
Outline: (§1)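 Counter-screen for cytotoxicity of hits from NS2B-NS3 protease qHTS. Overnight-attached cells (2.5 x 10^5 cells/mL, DMEM/4% FBS) were dosed in titration, incubated 24 to 48 hours, then assayed by CellTiter Glo.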

[13] = HepG2 cells viability qHTS for Zika virus inhibitors (AID 1347168); also: potency is read from the fitted curve at half-maximal effect
Outline: as §1

[14] = tested on: Zika virus NS2B-NS3 protease (linked construct); test: Primary screen NINDS Rhodamine qHTS for Zika virus inhibitors (AID 1347160); details: outcome: dose series up to 57.1 µM unless noted; also: nearly all actives have a fitted effect of over 55% in size
Outline: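 Percent inhibition, normalized to uninhibited and enzyme-free controls, is fitted to a 4-parameter Hill equation. Fluorescence change comes from a 15-min cleavage of 1.5 microM bis-peptide Rhodamine110 substrate by 25 nM linked NS2B-NS3 at room temperature.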

[15] = biological target: Protein phosphatase 1D (Homo sapiens) (UniProt O15297); test: RapidFire Mass Spectrometry qHTS Assay for Modulators of WT P53-Induced Phosphatase 1 (WIP1) (AID 1347424);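 also: amount of dephosphorylated VEPPL-S-QETFS peptide product formed by WIP1; plate controls were DMSO wells for no effect and GSK830371 inhibitor control at 10 µM for full effect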
Outline: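 WIP1 (10 nM final) was preincubated 1 h at room temperature with compounds in Tris-HCl pH 7.5, 30 mM MgCl2, TCEP, EGTA, BSA; 2 uM VEPPL-pS-QETFS phosphopeptide was added for 5 min, quenched with formic acid, and dephosphorylated product quantified by RapidFire MS.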

[16] = tested on: Zika virus NS2B-NS3 protease (linked construct); test: Confirmatory screen NINDS AMC qHTS for Zika virus inhibitors (AID 1347152); also: potency is read from the fitted curve at half-maximal effect; nearly all actives have a fitted effect of over 70% in size
Outline: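 In this dose-response qHTS, AMC release from 10 microM Bz-Nle-KRR-AMC by 1 nM linked protease is measured over 15 minutes (about 20% conversion) at pH 8.0. Percent inhibition is fitted to a 4-parameter Hill curve.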

Sequence of Lysine-specific demethylase 5B (Homo sapiens) (Q9UGL1 whole entry, looked up): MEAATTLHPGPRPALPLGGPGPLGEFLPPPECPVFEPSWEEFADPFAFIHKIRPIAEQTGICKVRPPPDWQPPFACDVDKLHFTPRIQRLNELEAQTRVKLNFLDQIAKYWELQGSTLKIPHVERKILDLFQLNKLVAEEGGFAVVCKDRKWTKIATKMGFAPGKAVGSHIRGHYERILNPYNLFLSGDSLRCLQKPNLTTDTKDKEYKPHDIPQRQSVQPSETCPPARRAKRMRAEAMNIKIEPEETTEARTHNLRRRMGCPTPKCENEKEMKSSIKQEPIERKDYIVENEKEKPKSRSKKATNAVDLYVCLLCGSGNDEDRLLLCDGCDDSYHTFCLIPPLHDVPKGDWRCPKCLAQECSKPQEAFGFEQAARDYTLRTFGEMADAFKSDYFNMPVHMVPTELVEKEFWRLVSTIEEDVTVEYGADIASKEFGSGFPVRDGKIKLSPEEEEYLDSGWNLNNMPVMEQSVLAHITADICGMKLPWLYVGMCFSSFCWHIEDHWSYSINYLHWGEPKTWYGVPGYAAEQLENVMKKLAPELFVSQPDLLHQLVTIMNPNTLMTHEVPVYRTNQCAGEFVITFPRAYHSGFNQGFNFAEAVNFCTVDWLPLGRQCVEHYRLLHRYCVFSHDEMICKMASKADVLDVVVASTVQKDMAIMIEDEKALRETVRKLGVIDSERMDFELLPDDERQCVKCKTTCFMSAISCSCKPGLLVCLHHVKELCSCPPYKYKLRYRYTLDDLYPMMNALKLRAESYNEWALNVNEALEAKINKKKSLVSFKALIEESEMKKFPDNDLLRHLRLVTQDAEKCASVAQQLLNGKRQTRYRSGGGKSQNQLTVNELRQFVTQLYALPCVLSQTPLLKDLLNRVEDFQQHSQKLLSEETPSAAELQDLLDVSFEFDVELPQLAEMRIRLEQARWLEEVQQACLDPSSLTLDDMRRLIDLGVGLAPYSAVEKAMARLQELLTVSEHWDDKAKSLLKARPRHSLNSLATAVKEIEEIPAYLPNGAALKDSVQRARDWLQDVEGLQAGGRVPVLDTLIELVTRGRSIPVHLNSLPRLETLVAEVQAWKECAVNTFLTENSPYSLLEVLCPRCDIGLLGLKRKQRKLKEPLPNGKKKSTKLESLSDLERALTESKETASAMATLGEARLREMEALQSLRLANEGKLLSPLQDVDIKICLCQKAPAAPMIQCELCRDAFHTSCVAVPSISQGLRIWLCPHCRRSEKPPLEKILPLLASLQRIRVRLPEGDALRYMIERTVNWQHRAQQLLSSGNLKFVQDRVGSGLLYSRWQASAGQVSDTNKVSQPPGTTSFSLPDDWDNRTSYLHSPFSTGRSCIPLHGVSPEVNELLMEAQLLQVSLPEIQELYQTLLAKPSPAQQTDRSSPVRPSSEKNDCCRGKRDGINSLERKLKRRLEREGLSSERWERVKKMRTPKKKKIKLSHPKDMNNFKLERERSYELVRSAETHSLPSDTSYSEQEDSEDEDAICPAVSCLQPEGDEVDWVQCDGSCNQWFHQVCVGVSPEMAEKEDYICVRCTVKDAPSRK
Sequence of Protein phosphatase 1D (Homo sapiens) (O15297 whole entry, looked up): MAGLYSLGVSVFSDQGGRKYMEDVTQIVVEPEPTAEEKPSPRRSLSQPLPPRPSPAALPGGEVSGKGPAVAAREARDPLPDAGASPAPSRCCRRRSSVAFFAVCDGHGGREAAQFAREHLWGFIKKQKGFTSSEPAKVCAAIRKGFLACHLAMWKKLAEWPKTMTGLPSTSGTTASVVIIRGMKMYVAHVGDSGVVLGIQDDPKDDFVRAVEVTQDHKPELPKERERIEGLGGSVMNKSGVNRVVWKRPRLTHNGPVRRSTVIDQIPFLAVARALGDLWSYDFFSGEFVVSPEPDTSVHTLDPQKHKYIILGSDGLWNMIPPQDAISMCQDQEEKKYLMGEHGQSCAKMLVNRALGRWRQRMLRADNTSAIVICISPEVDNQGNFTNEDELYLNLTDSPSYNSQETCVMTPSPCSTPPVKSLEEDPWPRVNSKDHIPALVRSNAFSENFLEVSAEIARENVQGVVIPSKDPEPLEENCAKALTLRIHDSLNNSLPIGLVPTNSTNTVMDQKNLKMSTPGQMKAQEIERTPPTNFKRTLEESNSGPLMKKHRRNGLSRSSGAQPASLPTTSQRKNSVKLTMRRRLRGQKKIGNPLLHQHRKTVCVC

O=C(O)c1cccnc1
inactive: Potency [1]

COc1ccc(-c2ccc3cc(C(=O)O)ccc3c2)cc1C12CC3CC(CC(C3)C1)C2
inactive: Potency [1] | outcome [2] | Potency [3] | activity change, negative = inhibition [4] -1.33% [at 5.25 µM] | Potency [5] | Potency [6]

CCCCS(=N)(=O)CCC(N)C(=O)O (stereo unspecified)
inactive: Potency [7] | Potency [1] | activity, negative = inhibition [8] -3.95% | outcome [9] | outcome [10] | Potency [6]

CCN1CCCC1CNC(=O)c1cc(S(N)(=O)=O)ccc1OC (stereo unspecified)
inactive: Potency [7] | Potency [1] | activity, negative = inhibition [8] 2.22% | outcome [9] | outcome [10]

CCN(CC)CCn1c(=O)c(Cc2ccc(OC)cc2)nc2ccccc21
inactive: Potency [7] | Potency [1] | activity, negative = inhibition [8] -17% | outcome [9] | outcome [10] | Potency [6]

CNC(=O)c1cc(Oc2ccc(NC(=O)Nc3ccc(Cl)c(C(F)(F)F)c3)cc2)ccn1
inactive: Potency [1] | Potency [5]
active: Potency [7] 9.87 µM | Potency [11] 8.91 µM | Potency [3] 25.5 µM | Potency [12] 7.58 µM | Potency [13] 33.9 µM | Potency [6] 16.5 µM

Nc1nc(F)nc2c1ncn2[C@@H]1O[C@H](CO)[C@@H](O)[C@@H]1O
inactive: Potency [1] | Potency [11] | outcome [14] | Potency [5] | Potency [6] | outcome [15]

CC[C@H](C)C(=O)O[C@H]1C[C@@H](C)C=C2C=C[C@H](C)[C@H](CC[C@@H]3C[C@@H](O)CC(=O)O3)[C@H]21
inactive: Potency [1] | Potency [11] | outcome [14] inactive [at 33.1 µM] | Potency [5] | Potency [6]

Nc1nc(=S)c2[nH]cnc2[nH]1
active: Potency [4] 4.15 µM and 3.3 µM
inactive: Potency [7] | Potency [1] | Potency [12] | Potency [13] | Potency [5] | Potency [6] | outcome [15]

CC1=C(C(=O)O)N2C(=O)[C@@H](NC(=O)C(N)c3ccccc3)[C@H]2SC1 (stereo partly specified)
inactive: Potency [7] | Potency [1] | activity, negative = inhibition [8] -17.9% | outcome [9] | outcome [10]

CCn1cc(C(=O)O)c(=O)c2cc(F)c(N3CCNCC3)cc21
inactive: Potency [12] | Potency [13] | Potency [4] | Potency [5] | Potency [6]
active: Potency [16] 27.1 µM

COC(=O)Nc1nc2ccc(Sc3ccccc3)cc2[nH]1
inactive: Potency [1]

CC1CC2C3CCC4=CC(=O)C=C[C@]4(C)[C@@]3(F)[C@@H](O)C[C@]2(C)[C@@]1(O)C(=O)CO (stereo partly specified)
inactive: Potency [7] | Potency [1] | activity, negative = inhibition [8] -6.72% | outcome [9] | outcome [10]

CC(=O)Oc1ccccc1C(=O)Nc1ncc([N+](=O)[O-])s1
active: Potency [6] 23.4 µM
inactive: Potency [1] | Potency [5]

CN1CCN(c2c(F)cc3c(=O)c(C(=O)O)cn4c3c2OCN4C)CC1
inactive: Potency [1] | Potency [5]

COc1ccc2c(c1)c(CC(=O)OCC(=O)O)c(C)n2C(=O)c1ccc(Cl)cc1
inactive: Potency [1] | Potency [5]

O=C(O)CCn1c2c(c3ccccc31)C[C@H](NS(=O)(=O)c1ccc(F)cc1)CC2
inactive: Potency [1] | outcome [14] | outcome [15]

CCc1cc(C(N)=S)ccn1
inactive: Potency [1] | Potency [5] | Potency [6]

NC(=O)c1ccc2[nH]ccc2c1
inactive: Potency [1] | activity, negative = inhibition [8] -16.4% | outcome [9] | outcome [10] | Potency [6]

CC1=CC(=O)c2ccccc2C1=O
inactive: Potency [1] | Potency [5]

CC(C)(C)NC(=O)[C@H]1CC[C@H]2[C@@H]3CC[C@H]4NC(=O)C=C[C@]4(C)[C@H]3CC[C@]12C
inactive: Potency [1] | Potency [5] | Potency [6]

NC(=O)N1c2ccccc2CC(=O)c2ccccc21
inactive: Potency [1] | Potency [5]

NC(=O)c1cccc(N)c1
inactive: Potency [1] | outcome [9] | outcome [10] | Potency [6]

NC(=O)c1cccnc1
inactive: Potency [1] | Potency [5] | Potency [6]

CC(C)(C#N)c1cc(Cn2cncn2)cc(C(C)(C)C#N)c1
inactive: Potency [1] | Potency [5] | Potency [6]

CO[C@@H]1[C@@H](OC(N)=O)[C@@H](O)[C@H](Oc2ccc3c(O)c(NC(=O)c4ccc(O)c(CC=C(C)C)c4)c(=O)oc3c2C)OC1(C)C
inactive: Potency [1] | Potency [5]

COc1cnc(NS(=O)(=O)c2ccc(N)cc2)nc1
inactive: Potency [1] | Potency [5]

COc1ccccc1OCC(O)COC(N)=O (stereo unspecified)
inactive: Potency [1] | Potency [5]

Cc1onc(-c2ccccc2Cl)c1C(=O)N[C@@H]1C(=O)N2[C@@H]1SC(C)(C)[C@@H]2C(=O)O
inactive: Potency [1] | Potency [11] | outcome [14] | Potency [5] | outcome [15]

CC[C@H](NC(C)C)[C@H](O)c1ccc(O)c2[nH]c(=O)ccc12
inactive: Potency [1] | Potency [5] | Potency [6]

N[C@@H](Cc1ccc(O)c(O)c1)C(=O)O
active: Potency [1] 27.1 µM
inactive: activity, negative = inhibition [8] 0.726%

COc1ccc2cc3[n+](cc2c1OC)CCc1cc2c(cc1-3)OCO2
inactive: Potency [1] | Potency [5]

CC(C)C[C@H](NC(=O)[C@H](CCc1ccccc1)NC(=O)CN1CCOCC1)C(=O)N[C@@H](Cc1ccccc1)C(=O)N[C@@H](CC(C)C)C(=O)[C@@]1(C)CO1
active: Potency [5] 0.0938 µM | Potency [6] 0.0262 µM
inactive: Potency [1]

COc1ncnc(NS(=O)(=O)c2ccc(N)cc2)c1OC
inactive: Potency [1] | Potency [5] | Potency [6]

O=S(=O)(O)CCS
inactive: Potency [1] | Potency [5] | Potency [6]

C[C@@H](CN1CC(=O)NC(=O)C1)N1CC(=O)NC(=O)C1
inactive: Potency [1] | Potency [5] | Potency [6]

CCOC(=O)c1ccc(OC(=O)CCCCCN=C(N)N)cc1
inactive: Potency [1] | Potency [5] | Potency [6]

COc1cc2ncnc(Nc3cccc(Cl)c3)c2cc1OC
inactive: Potency [1] | Potency [11] | outcome [14] | outcome [10]
active: Potency [6] 29.4 µM
